Source: PubChem BioAssay AID602362 (National Center for Advancing Translational Sciences (NCATS), 2012)
Some of the results follow. Inconclusive results are not listed. Calls of active or inactive are those of the source. The call rests on the fitted dose curve; in most records, active means well fitted inhibition curve with a large enough effect; inconclusive means small, poorly fitted or top-dose-only effect; inactive means no such curve, though single readings can be large or run the other way.

target: 4'-phosphopantetheinyl transferase Sfp (Bacillus subtilis (strain 168)) (UniProt P39135); experiment: qHTS Assay for Inhibitors of Bacillus subtilis Sfp phosphopantetheinyl transferase (PPTase): Gel Based Assay; settings: purified Sfp PPTase, gel-based product detection
Description: The covalent attachment of a phosphopantetheinyl (4'-PP) arm to a variety of synthases and other proteins is a key posttranslational protein modification. The 4'-PP is installed on the proteins post-translationally from coenzyme A (CoA) on a conserved serine residue by action of phosphopantetheinyl transferase (PPTase) enzymes. Phosphopantetheinylation is essential for synthase activity, and removal of the PPTase gene precludes natural product synthesis in microorganisms, or in the case of fatty acid biosynthesis, renders the organism unviable. PPTase enzymes belong to a distinct structural superfamily. Within bacteria, these enzymes are grouped into two classes based upon primary structure, the AcpS-Type and Sfp-Type PPTases. […]
In search of small molecule Sfp-PPTase inhibitors, a fluorescence quenching assay was developed for detection of Bacillus subtilis Sfp-PPTase enzymatic activity in a miniaturized high-throughput format. […]
In this assay, compounds were evaluated by monitoring of fluorescence transfer to whole carrier protein substrates via polyacrylamide gel electrophoresis. […]
The SDS-PAGE based assay detects the direct incorporation of a fluorescent label into a carrier protein substrate. […] The images are analysed by fluorescent densometry using the ImageJ software package available from the NIH.

SMILES	Potency
COc1ccnc(NC(=S)N2CCN(c3ncc(C(F)(F)F)cc3Cl)CC2)c1	2.14 µM (active)
Cc1cc(C)nc(NC(=S)N2CCN(c3ccc(Cl)cc3C(F)(F)F)CC2)c1	1.07 µM (active)
